Source: the supplement of paper PMC8007513
Where a name gives a salt, the structure may show the parent alone. ± gives the standard error. Out of some 1,300 compounds screened, about 130 (10%) showed an effect of 50% or more. This excerpt belongs to a sample that is enriched for strong results.

Tested on: Trichoderma virens ATCC 9645
Assay: growth yield (OD600) with compound + IPBC relative to untreated control; higher = less growth inhibition
Details: compound concentration: 100 uM, IPBC concentration: 200 ng/ml
Method in brief: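 Trichoderma virens ATCC 9645 spores, from potato dextrose agar plates grown for 7 days, were brought to 15,000 spores ml^−1 in potato dextrose broth and dispensed as 100 μl aliquots into 96-well plates. Each aliquot received library compounds at 100 μM final, with or without a biocide at 200 ng ml^−1, before growth at 30 °C and OD600 readings on a BioTek EL800 at 40 h and 72 h. Growth is expressed relative to the control containing neither agent and represents means of duplicate screens.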

Structure (SMILES) | growth yield (40 h) [%] | growth yield (72 h) [%]
NCC(CC(=O)O)c1ccc(Cl)cc1 (racemic) [Baclofen (R,S)] + CCCCNC(=O)OCC#CI [3-iodo-2-propynyl butylcarbamate (IPBC)] | 96.1 ± 4 | 96.8 ± 3.2
CN(c1nccc(=O)[nH]1)C1CCN(c2nc3ccccc3n2Cc2ccc(F)cc2)CC1 [Mizolastine] + CCCCNC(=O)OCC#CI [3-iodo-2-propynyl butylcarbamate (IPBC)] | 70.2 ± 3.2 | 88.1 ± 4.8
CC(C)NCC(O)COc1ccc(CCOCC2CC2)cc1 (stereo not drawn) [Betaxolol hydrochloride] + CCCCNC(=O)OCC#CI [3-iodo-2-propynyl butylcarbamate (IPBC)] | 90.2 ± 11 | 99.4 ± 4.2
CC[C@H]1OC(=O)[C@H](C)[C@@H](O[C@H]2C[C@@](C)(OC)[C@@H](O)[C@H](C)O2)[C@H](C)[C@@H](O[C@@H]2O[C@H](C)C[C@H](N(C)C)[C@H]2O)[C@](C)(O)C[C@@H](C)/C(=N\OCOCCOC)[C@H](C)[C@@H](O)[C@]1(C)O [Roxithromycin] + CCCCNC(=O)OCC#CI [3-iodo-2-propynyl butylcarbamate (IPBC)] | 97.2 ± 9.5 | 96.4 ± 4.3
C#C[C@]1(O)CC[C@H]2[C@@H]3CCC4=CC(=O)CC[C@]4(C)[C@H]3CC[C@@]21C [Ethisterone] + CCCCNC(=O)OCC#CI [3-iodo-2-propynyl butylcarbamate (IPBC)] | 105 ± 2.7 | 105 ± 3.2
O=C(O)c1cccnc1 [Niacin] + CCCCNC(=O)OCC#CI [3-iodo-2-propynyl butylcarbamate (IPBC)] | 105 ± 1.9 | 102.8 ± 0.84
Fc1ccc([C@@H]2CCNC[C@H]2COc2ccc3c(c2)OCO3)cc1 [Paroxetine Hydrochloride] + CCCCNC(=O)OCC#CI [3-iodo-2-propynyl butylcarbamate (IPBC)] | 68 ± 4.8 | 92.5 ± 2.5
NC[C@@H]1O[C@@H](O[C@H]2[C@H](O)[C@@H](O[C@H]3O[C@H](CO)[C@@H](O)[C@H](N)[C@H]3O)[C@H](N)C[C@@H]2N)[C@@H](O)[C@H](O)[C@H]1O [Kanamycin A sulfate] + CCCCNC(=O)OCC#CI [3-iodo-2-propynyl butylcarbamate (IPBC)] | 87.2 ± 9.4 | 93.4 ± 4.7
COc1ccc(C(CN(C)C)C2(O)CCCCC2)cc1 (stereo not drawn) [Venlafaxine] + CCCCNC(=O)OCC#CI [3-iodo-2-propynyl butylcarbamate (IPBC)] | 85.6 ± 4.3 | 89 ± 3
O=C(Oc1cccc2cccnc12)c1ccccc1 [Benzoxiquine] + CCCCNC(=O)OCC#CI [3-iodo-2-propynyl butylcarbamate (IPBC)] | 36.4 ± 0.48 | 65.5 ± 0.73
Cn1c(=O)c2c(ncn2CC(=O)O)n(C)c1=O [Acefylline] + CCCCNC(=O)OCC#CI [3-iodo-2-propynyl butylcarbamate (IPBC)] | 90.1 ± 2.1 | 91.1 ± 2
C[C@@H](CN1CC(=O)NC(=O)C1)N1CC(=O)NC(=O)C1 [Dexrazoxane hydrochloride] + CCCCNC(=O)OCC#CI [3-iodo-2-propynyl butylcarbamate (IPBC)] | 109.4 ± 0.48 | 106 ± 4.2
O=C1CN(/N=C/c2ccc(-c3ccc([N+](=O)[O-])cc3)o2)C(=O)N1 [Dantrolene sodium salt] + CCCCNC(=O)OCC#CI [3-iodo-2-propynyl butylcarbamate (IPBC)] | 103 ± 3.8 | 104 ± 3.1
Cc1cccn2c(=O)c(-c3nnn[nH]3)cnc12 [Pemirolast potassium] + CCCCNC(=O)OCC#CI [3-iodo-2-propynyl butylcarbamate (IPBC)] | 72.7 ± 1.9 | 84.4 ± 2
C/C(=C(\CCOP(=O)(O)O)SC(=O)c1ccccc1)N(C=O)Cc1cnc(C)nc1N [Benfotiamine] + CCCCNC(=O)OCC#CI [3-iodo-2-propynyl butylcarbamate (IPBC)] | 89.6 ± 4.1 | 90.3 ± 3.7
CCCCC(CC)CNC(=N)NC(=N)NCCCCCCNC(=N)NC(=N)NCC(CC)CCCC (stereo not drawn) [Alexidine dihydrochloride] + CCCCNC(=O)OCC#CI [3-iodo-2-propynyl butylcarbamate (IPBC)] | 2.5415 ± 3.6e-15 | 2.94 ± 0.21
CC1=Nc2ccc(Cl)cc2S(=O)(=O)N1 [Diazoxide] + CCCCNC(=O)OCC#CI [3-iodo-2-propynyl butylcarbamate (IPBC)] | 97.4 ± 4 | 100.8 ± 0.94
NC(=O)c1cccnc1 [Nicotinamide] + CCCCNC(=O)OCC#CI [3-iodo-2-propynyl butylcarbamate (IPBC)] | 106 ± 4.8 | 101.4 ± 0.94
C=CCN1CCCC1CNC(=O)c1cc2nn[nH]c2cc1OC (stereo not drawn) [Alizapride hydrochloride] + CCCCNC(=O)OCC#CI [3-iodo-2-propynyl butylcarbamate (IPBC)] | 111.5 ± 0.32 | 107
CC(C)Cc1ccc([C@H](C)C(=O)O)cc1 [S-(+)-ibuprofen] + CCCCNC(=O)OCC#CI [3-iodo-2-propynyl butylcarbamate (IPBC)] | 70.68 ± 0.16 | 96.7 ± 1.7

Structure (SMILES) | growth yield (40 h) [%] | growth yield (72 h) [%]
CCN(CC)C(=O)/C(C#N)=C/c1cc(O)c(O)c([N+](=O)[O-])c1 [Entacapone] + CCCCNC(=O)OCC#CI [3-iodo-2-propynyl butylcarbamate (IPBC)] | 88 ± 0.64 | 80.4 ± 1.4
c1ccc(C2CN3CCSC3=N2)cc1 (stereo not drawn) [Tetramisole hydrochloride] + CCCCNC(=O)OCC#CI [3-iodo-2-propynyl butylcarbamate (IPBC)] | 87.8 ± 9.1 | 93.1 ± 4.8
CC(C)(C(=O)O)c1ccc(C(O)CCCN2CCC(C(O)(c3ccccc3)c3ccccc3)CC2)cc1 (stereo not drawn) [Fexofenadine hydrochloride] + CCCCNC(=O)OCC#CI [3-iodo-2-propynyl butylcarbamate (IPBC)] | 89.3 ± 5.4 | 95.5 ± 7.2
OC(CNCC(O)C1CCc2cc(F)ccc2O1)C1CCc2cc(F)ccc2O1 (stereo not drawn) [Nebivolol hydrochloride] + CCCCNC(=O)OCC#CI [3-iodo-2-propynyl butylcarbamate (IPBC)] | 11.3 ± 4.3 | 63.7 ± 18
CC(C(=O)O)c1ccc(C(=O)c2cccs2)cc1 (stereo not drawn) [Suprofen] + CCCCNC(=O)OCC#CI [3-iodo-2-propynyl butylcarbamate (IPBC)] | 86.6 ± 14 | 89.1 ± 8.6
Clc1cc(Cl)c(OCC#CI)cc1Cl [Haloprogin] + CCCCNC(=O)OCC#CI [3-iodo-2-propynyl butylcarbamate (IPBC)] | 5.24 ± 0.48 | 2.83 ± 1.6
O=C(O)CNC(=O)C(CS)Cc1ccccc1 (stereo not drawn) [Thiorphan] + CCCCNC(=O)OCC#CI [3-iodo-2-propynyl butylcarbamate (IPBC)] | 88.16 ± 0.48 | 90
NC[C@H]1O[C@H](O[C@H]2[C@H](O[C@@H]3O[C@H](CO)[C@@H](O)[C@H]3O)[C@@H](O)[C@H](N)C[C@@H]2N)[C@H](N)[C@@H](O)[C@@H]1O [Ribostamycin sulfate salt] + CCCCNC(=O)OCC#CI [3-iodo-2-propynyl butylcarbamate (IPBC)] | 91.5 ± 6.3 | 96.1 ± 3.4
COc1cc(C)nc(-n2nc(C)cc2OC)n1 [Epirizole] + CCCCNC(=O)OCC#CI [3-iodo-2-propynyl butylcarbamate (IPBC)] | 92.3 ± 7.5 | 101 ± 6.2
COc1ccc(CCN2CCC(Nc3nc4ccccc4n3Cc3ccc(F)cc3)CC2)cc1 [Astemizole] + CCCCNC(=O)OCC#CI [3-iodo-2-propynyl butylcarbamate (IPBC)] | 5.08 | 4.3 ± 0.32
CC(C)(C)c1ccc(C(O)CCCN2CCC(C(O)(c3ccccc3)c3ccccc3)CC2)cc1 (stereo not drawn) [Terfenadine] + CCCCNC(=O)OCC#CI [3-iodo-2-propynyl butylcarbamate (IPBC)] | 47.2 ± 9.1 | 90.09 ± 0.73
C=CC1=C(C(=O)O)N2C(=O)[C@@H](NC(=O)/C(=N\OCC(=O)O)c3csc(N)n3)[C@H]2SC1 [Cefixime] + CCCCNC(=O)OCC#CI [3-iodo-2-propynyl butylcarbamate (IPBC)] | 104.8 ± 0.64 | 103
Clc1ccc(Cn2c(CN3CCCC3)nc3ccccc32)cc1 [Clemizole hydrochloride] + CCCCNC(=O)OCC#CI [3-iodo-2-propynyl butylcarbamate (IPBC)] | 73.5 ± 1.4 | 98.5 ± 1.4
CC(C(=O)O)c1ccc2c(c1)[nH]c1ccc(Cl)cc12 (stereo not drawn) [Carprofen] + CCCCNC(=O)OCC#CI [3-iodo-2-propynyl butylcarbamate (IPBC)] | 33.2 ± 0.16 | 68.3 ± 1.1
CC(=O)Oc1ccccc1C(=O)Oc1ccccc1C(=O)O [Acetylsalicylsalicylic acid] + CCCCNC(=O)OCC#CI [3-iodo-2-propynyl butylcarbamate (IPBC)] | 85 ± 1.8 | 89.7 ± 2.2
OC(c1ccccc1)(c1ccccc1)C1CCNCC1 [Azacyclonol] + CCCCNC(=O)OCC#CI [3-iodo-2-propynyl butylcarbamate (IPBC)] | 80.06 ± 0.32 | 91.2 ± 1.5
CC(C)(C)NC[C@H](O)COc1cccc2c1CCCC2=O [(-) -Levobunolol hydrochloride] + CCCCNC(=O)OCC#CI [3-iodo-2-propynyl butylcarbamate (IPBC)] | 97.8 ± 16 | 99.2 ± 11
c1ccc(CN(CC2=NCCN2)c2ccccc2)cc1 [Antazoline hydrochloride] + CCCCNC(=O)OCC#CI [3-iodo-2-propynyl butylcarbamate (IPBC)] | 82.76 ± 0.79 | 94.28 ± 0.94
Cc1ccc(C(=O)c2cc(O)c(O)c([N+](=O)[O-])c2)cc1 [Tolcapone] + CCCCNC(=O)OCC#CI [3-iodo-2-propynyl butylcarbamate (IPBC)] | 47.5 ± 3.3 | 56 ± 2.7
